Screening data: PubChem, Sanford-Burnham Center for Chemical Genomics
SENP7 block = SENP7 protease inhibition. AID 434973. Q9BQF6. inhibition, % at 5 µM. actives 1.5% (n = 330,000). recombinant SENP7, Z-RLRGG-aminoluciferin luminescence, 40 min;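 active = inhibition above about 50% at the single test dose, limit read from the data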
Target sequence (Q9BQF6 706-1050 limits assumed): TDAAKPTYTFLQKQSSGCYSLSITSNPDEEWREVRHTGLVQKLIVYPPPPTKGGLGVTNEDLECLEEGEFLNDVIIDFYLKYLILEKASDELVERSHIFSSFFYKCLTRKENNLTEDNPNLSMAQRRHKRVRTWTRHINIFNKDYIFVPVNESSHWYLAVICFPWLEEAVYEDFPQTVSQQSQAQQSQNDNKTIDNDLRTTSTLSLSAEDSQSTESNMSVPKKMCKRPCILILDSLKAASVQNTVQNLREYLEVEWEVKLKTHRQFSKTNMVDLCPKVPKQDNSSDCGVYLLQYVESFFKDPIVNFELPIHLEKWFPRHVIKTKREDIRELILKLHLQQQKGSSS
SENP8 block-1 = inhibitors of human SENP8 protease; Q96LD8; recombinant SENP8, Nedd8 substrate fluorescence; inhibition, % at 20 µM; actives 0.64% (n = 360,000); AID 602440; in the data active = inhibition mostly above about 40%, no sharp cut-off; inactive = mostly below about 27%
PPC-1+TRAIL kill = compounds killing PPC-1 cancer cells with TRAIL present (potentiator screen, no TRAIL-free arm) | PPC-1 cells + TRAIL, ATPLite viability luminescence | cell killing (% activity), % at 4 µM or 5 µM | actives 0.41% (n = 220,000) | AID 1443;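 active = cell killing above 50% in the first pass at 4 µM, then a duplicate retest at 5 µM averaging 50% or more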
TRAIL sens C8 = caspase-8 TRAIL sensitization; actives 1% (n = 360,000); inhibition (viability loss, TRAIL sensitization), % at 10 µM; NB7+C8 cells + TRAIL, ATPlite viability luminescence;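 active = compounds causing at least 50% loss of cell viability in the single-dose screen, relative to plate controls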
SENP6 inh = blocks the human protease SENP6; actives 1.8% (n = 330,000); AID 2599; Recombinant SENP6 catalytic domain, aminoluciferin luminescence; inhibition, % at 10 µM; Q9GZR1;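 active = inhibition above about 50% at the single tested dose, limit read from the data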
SENP8 block-2 = SENP8 protease inhibition. Q96LD8. purified SENP8, Z-RLRGG-aminoluciferin cleavage, luminescence. inhibition, % at 10 µM. actives 1.2% (n = 330,000). AID 2540; in the data active = inhibition above about 50%
SENP8 confirm = human SENP8 inhibition, confirmed. shares compounds with SENP7 block. AID 488912. inhibition, % at 12.5 µM. Recombinant SENP8, Z-RLRGG-aminoluciferin luminescence, 60 min. actives 40% (n = 6,200);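 active = mean inhibition across replicates above about 50%, limit read from the data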
SENP6 confirm = human SENP6 inhibition, confirmed. inhibition, % at 12.5 µM. recombinant SENP6, Z-RLRGG-aminoluciferin luminescence. actives 58% (n = 6,200). shares compounds with SENP7 block
SENP7 confirm = confirmation of human SENP7 protease inhibitors. recombinant SENP7, Z-RLRGG-aminoluciferin luminescence, 40 min. inhibition, % at 12.5 µM. shares compounds with SENP7 block. actives 69% (n = 6,200)
Casp3 SENP sel = caspase-3 inhibition (SENP selectivity assay) | shares compounds with SENP7 block | purified caspase-3, Z-DEVD-aminoluciferin luminescence, 60 min | inhibition, % at 12.5 µM | actives 60% (n = 6,200) | AID 488918;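 active = mean inhibition above about 50%, limit read from the data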
Target sequence (P42574 28-227 limits assumed): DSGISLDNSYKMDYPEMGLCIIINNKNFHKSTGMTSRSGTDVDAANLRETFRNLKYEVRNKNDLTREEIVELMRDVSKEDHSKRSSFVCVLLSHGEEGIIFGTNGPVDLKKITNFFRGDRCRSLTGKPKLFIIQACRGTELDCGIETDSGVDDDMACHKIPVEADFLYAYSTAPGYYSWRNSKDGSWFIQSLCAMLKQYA
Luc interf = interferes with luciferase luminescence in SENP counter-screen; inhibition, % at 12.5 µM; actives 39% (n = 6,200); Pre-incubated SENP8/Z-RLRGG-aminoluciferin, luciferase luminescence interference; shares compounds with SENP7 block;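 active = mean inhibition above about 50% when retested at one dose, limit read from the data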
Large screens that a line does not name were inactive (follow-up assays come after a bar, where shown). The list is not random: actives were taken first. Their share in the collection is about 3%.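 Rule for the calls, unless noted: active = mean inhibition above about 50% in the one-dose retest (limit read from the data); inactive = the rest.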

CCOc1ncccc1C(=O)OCC(=O)c1cccc(Br)c1	none
COc1ccc(C(C(=O)NC(C)(C)C)N(C(=O)CCC(=O)Nc2cc(C)on2)c2c(C)cccc2C)cc1 (stereo not drawn)	none (no result: PPC-1+TRAIL kill)
Nc1ccc(-c2ncc(-c3ccccc3)o2)cc1	SENP7 block 69, TRAIL sens C8 52, SENP6 inh 73, SENP8 block-2 61 (no result: PPC-1+TRAIL kill) | SENP8 confirm 74 | SENP6 confirm 68 | SENP7 confirm 89 | Casp3 SENP sel inactive | Luc interf 74
COc1ccc(C(=O)CCc2ccccc2)c(O)c1	none (no result: PPC-1+TRAIL kill)
C=CCn1c(O)c(/C=C2\C=NN=C2c2ccccc2)sc1=S	none
CCOC(=O)c1ccc(NC(=O)c2cc3ccccc3o2)cc1	SENP7 block 52, SENP6 inh 60 | SENP8 confirm inactive | SENP6 confirm 53 | SENP7 confirm 60 | Casp3 SENP sel inactive | Luc interf inactive
CCOc1ccccc1NC(=O)Nc1ccc2c(c1)OCO2	SENP7 block 85.3, SENP6 inh 86.1, SENP8 block-2 72.1 (no result: PPC-1+TRAIL kill) | SENP8 confirm inactive | SENP6 confirm 81.3 | SENP7 confirm 96.7 | Casp3 SENP sel 79.1 | Luc interf 79.2
COc1ccc(NC(=S)N2CCN(S(=O)(=O)c3ccc(OC)cc3)CC2)cc1	none (no result: PPC-1+TRAIL kill)
COc1cccc(C(=O)Nc2cccc(SC)c2)c1	SENP7 block 75.3, SENP6 inh 78.9, SENP8 block-2 55.5 | SENP8 confirm 72.5 | SENP6 confirm 72.1 | SENP7 confirm 90.3 | Casp3 SENP sel 64.9 | Luc interf 70.3
CCC1(C)N=C(c2ccc3c(c2)OCO3)CC(c2ccccc2O)N1 (stereo not drawn)	SENP6 inh 91, SENP8 block-2 78 | SENP8 confirm 82 | SENP6 confirm inactive | SENP7 confirm inactive | Casp3 SENP sel inactive | Luc interf 63
CN(C)/C=C\C(=C/C(=O)C(F)(F)F)Nc1ccccc1Oc1ccccc1	none
Cc1ccc(NC(=O)COc2cccc(/C=C3\SC(=S)N(CCC(=O)O)C3=O)c2)cc1Cl	SENP6 inh 65.8 | SENP8 confirm inactive | SENP6 confirm inactive | SENP7 confirm 61.3 | Casp3 SENP sel inactive | Luc interf inactive
O=C1NC(=O)/C(=C\c2ccc(OCc3ccccc3)cc2)S1	SENP6 inh 64 (no result: PPC-1+TRAIL kill) | SENP8 confirm inactive | SENP6 confirm inactive | SENP7 confirm inactive | Casp3 SENP sel inactive | Luc interf inactive
NC(=O)COC(=O)c1ccccc1Nc1ccc(SC(F)F)cc1	SENP6 inh 64 | SENP8 confirm 61 | SENP6 confirm 60 | SENP7 confirm 77 | Casp3 SENP sel inactive | Luc interf 69
O=C(NC(=S)Nc1cccnc1)c1cc2ccccc2o1	none
CN(CCO)c1nc(N)c2c(N)nc3c(c2c1C#N)CC(=O)N3Cc1cccs1	SENP6 inh 73.9 | SENP8 confirm inactive | SENP6 confirm inactive | SENP7 confirm inactive | Casp3 SENP sel inactive | Luc interf inactive
Cc1cnc(NC(=O)COc2ccc3c(c2)CCC3)s1	SENP6 inh 52 (no result: PPC-1+TRAIL kill) | SENP8 confirm inactive | SENP6 confirm inactive | SENP7 confirm inactive | Casp3 SENP sel inactive | Luc interf inactive
COc1ccc(OC)c(S(=O)(=O)NCCCN2CCOCC2)c1	none (no result: PPC-1+TRAIL kill)
CCOc1cc(/C=N/Nc2nncc(-c3ccccc3)n2)ccc1O	none
C=CCNC(=O)c1cc(Cl)ccn1	SENP7 block 89 | SENP8 confirm inactive | SENP6 confirm inactive | SENP7 confirm inactive | Casp3 SENP sel inactive | Luc interf inactive
CCOC(=O)[C@]12CCC=C1N(Cc1cccc3ccccc13)C(=O)[C@H](CC(=O)NCCCCc1ccccc1)C2	none (no result: SENP7 block, PPC-1+TRAIL kill, SENP6 inh, SENP8 block-2)
C=CCOc1cccn2c(N(C=O)Cc3ccc(OC)cc3)c(CC)nc12	none (no result: SENP7 block, PPC-1+TRAIL kill, SENP6 inh, SENP8 block-2)
C(=N\Nc1nc2ccccc2[nH]1)/c1cccc2nccnc12	none
O=C(Nc1cccnc1Cl)c1cc2ccccc2o1	SENP7 block 63, SENP6 inh 70 (no result: PPC-1+TRAIL kill) | SENP8 confirm 60 | SENP6 confirm 61 | SENP7 confirm 89 | Casp3 SENP sel 81 | Luc interf 72
CC1(C(=O)NS(=O)(=O)C2CC2)CCN(C(=O)c2cccc(Cl)c2)C1 (stereo not drawn)	none (no result: SENP7 block, PPC-1+TRAIL kill, SENP6 inh, SENP8 block-2)
COc1cccc(C(=O)Nc2ccc3ccccc3c2)c1	SENP7 block 91.4, SENP6 inh 88.5, SENP8 block-2 86.4 (no result: PPC-1+TRAIL kill) | SENP8 confirm inactive | SENP6 confirm 86.2 | SENP7 confirm 99.0 | Casp3 SENP sel 73.0 | Luc interf 84.5
COc1cc(CN(C)C)cc(C=O)c1O	none
COc1ccc(-c2csc(NC(=O)CSc3ncn[nH]3)n2)cc1OC	none
Cc1cc(NC(=O)c2cccc(F)c2)ncc1NC(=O)c1ccco1	SENP7 block 93, SENP6 inh 94, SENP8 block-2 82 | SENP8 confirm 87 | SENP6 confirm 87 | SENP7 confirm 99 | Casp3 SENP sel 95 | Luc interf 88
COc1ccc(-n2nc3ccc(NS(C)(=O)=O)cc3n2)cc1Cl	SENP7 block 74, SENP6 inh 72, SENP8 block-2 51 | SENP8 confirm inactive | SENP6 confirm inactive | SENP7 confirm 75 | Casp3 SENP sel 55 | Luc interf inactive
O=C(O)c1cccc2c(/C=N/Nc3ccccn3)c[nH]c12	SENP7 block 90, SENP6 inh 90, SENP8 block-2 88 | SENP8 confirm 65 | SENP6 confirm 92 | SENP7 confirm 93 | Casp3 SENP sel 93 | Luc interf inactive
CSCCC(NS(=O)(=O)c1ccc(C)cc1)C(=O)N1CC=C(c2ccccc2)CC1 (stereo not drawn)	none (no result: PPC-1+TRAIL kill)
Cc1cc(C(=O)N/N=C/c2ccc(C)o2)c2ccccc2n1	none
O=C(O)c1cc([N+](=O)[O-])cc2c1C=Cc1ccccc1O2	none (no result: PPC-1+TRAIL kill)
O=C(/C=C/c1ccccc1)Nc1ccc2c(c1)OCCO2	SENP7 block 75.0, TRAIL sens C8 74.7, SENP6 inh 74.3, SENP8 block-2 66.9 (no result: PPC-1+TRAIL kill) | SENP8 confirm 74.0 | SENP6 confirm 71.2 | SENP7 confirm 87.7 | Casp3 SENP sel 64.7 | Luc interf 74.9
Cc1ccc(F)c(NC(=S)Nc2cccc3ccccc23)c1	SENP6 inh 88, SENP8 block-2 83 (no result: PPC-1+TRAIL kill) | SENP8 confirm inactive | SENP6 confirm inactive | SENP7 confirm inactive | Casp3 SENP sel inactive | Luc interf inactive
